According to the supplement of paper PMC11732987, “Enantioselective OTUD7B fragment discovery through chemoproteomics screening and high-throughput optimisation” (Communications Chemistry, 2025):

Legend:
Experiment in all cases: log2 ratio of Biotin-Ahx-Ub-VS probe labelling (fragment/DMSO); higher = less target engagement (more negative = stronger competition), active = hit call of the paper (q ≤ 0.05, log2 ratio ≤ -1)
Settings in all cases: compound concentration: 200 uM; treatment time: 3 h
[1] = biological target: T1, ALG13 (UniProt Q9NP73)
T1 sequence (whole entry): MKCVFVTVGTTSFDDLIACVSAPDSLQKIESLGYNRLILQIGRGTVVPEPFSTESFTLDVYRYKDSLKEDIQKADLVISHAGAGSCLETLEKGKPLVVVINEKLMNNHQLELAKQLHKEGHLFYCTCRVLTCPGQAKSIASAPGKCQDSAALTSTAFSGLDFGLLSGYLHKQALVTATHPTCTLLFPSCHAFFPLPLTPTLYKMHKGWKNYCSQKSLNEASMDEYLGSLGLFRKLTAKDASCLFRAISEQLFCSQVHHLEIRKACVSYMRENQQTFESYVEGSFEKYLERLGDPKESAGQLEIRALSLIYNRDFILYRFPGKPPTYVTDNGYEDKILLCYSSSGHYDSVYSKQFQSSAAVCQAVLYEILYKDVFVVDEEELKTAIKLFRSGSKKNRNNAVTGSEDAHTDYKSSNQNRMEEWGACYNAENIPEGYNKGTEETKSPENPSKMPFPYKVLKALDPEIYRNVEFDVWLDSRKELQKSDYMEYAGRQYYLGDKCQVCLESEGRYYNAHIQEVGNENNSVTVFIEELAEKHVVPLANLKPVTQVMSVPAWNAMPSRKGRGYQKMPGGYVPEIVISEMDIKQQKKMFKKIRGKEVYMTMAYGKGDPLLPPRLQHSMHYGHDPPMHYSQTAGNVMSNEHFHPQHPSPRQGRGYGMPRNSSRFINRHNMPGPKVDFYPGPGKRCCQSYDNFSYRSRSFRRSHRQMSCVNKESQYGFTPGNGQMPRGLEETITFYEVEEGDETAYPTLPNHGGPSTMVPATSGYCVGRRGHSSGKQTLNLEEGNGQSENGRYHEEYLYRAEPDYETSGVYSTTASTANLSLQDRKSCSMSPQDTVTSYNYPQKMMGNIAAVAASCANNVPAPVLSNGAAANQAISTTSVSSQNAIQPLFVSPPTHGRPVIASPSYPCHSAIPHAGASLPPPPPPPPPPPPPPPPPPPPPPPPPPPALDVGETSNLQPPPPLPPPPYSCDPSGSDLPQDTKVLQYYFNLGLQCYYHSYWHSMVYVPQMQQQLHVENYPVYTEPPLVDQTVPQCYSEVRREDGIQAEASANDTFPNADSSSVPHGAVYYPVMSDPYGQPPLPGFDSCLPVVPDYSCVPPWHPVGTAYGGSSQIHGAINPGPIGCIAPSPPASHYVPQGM
Summary of the method: (§1)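 Fragment (200 µM) or vehicle was incubated for 3 h with triplicate HEK293T lysate samples of 495 µg, which were then treated with Biotin-Ahx-Ub-VS at 0.5 µM final for 1 h. Labelled DUBs were enriched on NeutrAvidin, digested with LysC and trypsin, and analysed by diaPASEF LC-MS/MS. Values are average log2 fragment/vehicle ratios from an unpaired t-test on global-median-normalised Spectronaut label-free quantities, using proteins with ≥2 unique peptides.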

[2] = biological target: ATXN3 (UniProt P54252)
Summary of the method: as §1

[3] = biological target: T2, BAP1 (UniProt Q92560)
T2 sequence (whole entry): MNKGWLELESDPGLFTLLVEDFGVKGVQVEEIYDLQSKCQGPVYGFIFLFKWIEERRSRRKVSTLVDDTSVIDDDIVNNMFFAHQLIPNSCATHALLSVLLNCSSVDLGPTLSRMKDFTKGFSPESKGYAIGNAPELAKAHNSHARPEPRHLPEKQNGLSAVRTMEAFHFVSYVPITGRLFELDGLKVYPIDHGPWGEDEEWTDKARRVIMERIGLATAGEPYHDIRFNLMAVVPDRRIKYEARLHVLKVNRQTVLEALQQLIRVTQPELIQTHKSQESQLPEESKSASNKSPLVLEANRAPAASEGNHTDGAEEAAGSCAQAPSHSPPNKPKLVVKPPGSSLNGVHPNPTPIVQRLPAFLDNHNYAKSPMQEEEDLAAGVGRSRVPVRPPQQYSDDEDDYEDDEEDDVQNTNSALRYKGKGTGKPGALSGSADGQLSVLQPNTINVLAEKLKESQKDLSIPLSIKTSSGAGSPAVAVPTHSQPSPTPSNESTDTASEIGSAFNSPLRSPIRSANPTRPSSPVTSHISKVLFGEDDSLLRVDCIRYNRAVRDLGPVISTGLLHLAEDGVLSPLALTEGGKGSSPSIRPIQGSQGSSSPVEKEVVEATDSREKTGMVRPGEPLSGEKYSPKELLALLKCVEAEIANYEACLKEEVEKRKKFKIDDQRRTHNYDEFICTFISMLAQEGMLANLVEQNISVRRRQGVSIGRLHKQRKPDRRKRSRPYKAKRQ
Summary of the method: as §1

[4] = biological target: EIF3F (UniProt O00303)
Summary of the method: as §1

[5] = biological target: EIF3H (UniProt O15372)
Summary of the method: as §1

[6] = biological target: T3, FAM105A (UniProt Q9NUU6)
T3 sequence (whole entry): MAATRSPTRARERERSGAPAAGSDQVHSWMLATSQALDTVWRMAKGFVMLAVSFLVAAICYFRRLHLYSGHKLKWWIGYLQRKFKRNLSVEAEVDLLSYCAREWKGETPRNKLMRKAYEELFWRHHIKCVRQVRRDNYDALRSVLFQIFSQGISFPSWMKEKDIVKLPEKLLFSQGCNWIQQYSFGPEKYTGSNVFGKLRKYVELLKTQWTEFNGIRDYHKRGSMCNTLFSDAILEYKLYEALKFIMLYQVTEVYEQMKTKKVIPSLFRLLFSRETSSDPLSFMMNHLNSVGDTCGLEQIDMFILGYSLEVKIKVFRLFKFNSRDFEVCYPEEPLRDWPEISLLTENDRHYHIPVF
Summary of the method: as §1

[7] = biological target: OTUB1 (UniProt Q96FW1)
Summary of the method: as §1

[8] = biological target: T4, OTUD4 (UniProt Q01804)
T4 sequence (whole entry): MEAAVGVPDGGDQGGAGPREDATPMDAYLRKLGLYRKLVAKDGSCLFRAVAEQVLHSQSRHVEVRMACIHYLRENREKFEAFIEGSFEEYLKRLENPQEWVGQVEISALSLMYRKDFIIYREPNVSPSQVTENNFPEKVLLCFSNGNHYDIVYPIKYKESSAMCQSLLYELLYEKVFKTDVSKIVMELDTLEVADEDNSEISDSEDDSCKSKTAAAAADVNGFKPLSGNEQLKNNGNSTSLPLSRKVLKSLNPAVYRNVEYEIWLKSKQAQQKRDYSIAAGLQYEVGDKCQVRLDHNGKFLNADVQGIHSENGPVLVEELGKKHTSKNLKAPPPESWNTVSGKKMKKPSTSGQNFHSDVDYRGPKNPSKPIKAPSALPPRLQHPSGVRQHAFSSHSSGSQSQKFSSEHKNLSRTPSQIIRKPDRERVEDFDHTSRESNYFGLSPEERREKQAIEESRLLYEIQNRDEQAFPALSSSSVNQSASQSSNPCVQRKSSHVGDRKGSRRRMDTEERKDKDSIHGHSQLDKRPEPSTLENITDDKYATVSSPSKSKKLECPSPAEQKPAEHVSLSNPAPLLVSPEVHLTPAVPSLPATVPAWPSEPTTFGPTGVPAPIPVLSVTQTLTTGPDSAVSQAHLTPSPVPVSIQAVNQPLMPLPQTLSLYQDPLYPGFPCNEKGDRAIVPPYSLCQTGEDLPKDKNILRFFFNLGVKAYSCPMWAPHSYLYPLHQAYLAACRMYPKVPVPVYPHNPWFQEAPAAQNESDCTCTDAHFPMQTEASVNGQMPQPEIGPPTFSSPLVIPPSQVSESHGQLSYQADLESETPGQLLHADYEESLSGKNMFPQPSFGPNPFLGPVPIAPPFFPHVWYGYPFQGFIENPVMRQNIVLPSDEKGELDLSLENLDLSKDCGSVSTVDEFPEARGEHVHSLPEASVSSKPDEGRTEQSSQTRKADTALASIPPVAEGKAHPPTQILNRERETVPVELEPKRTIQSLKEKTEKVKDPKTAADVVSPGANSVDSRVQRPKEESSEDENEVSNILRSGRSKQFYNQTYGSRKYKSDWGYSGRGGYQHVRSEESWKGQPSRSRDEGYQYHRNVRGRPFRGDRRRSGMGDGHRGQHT
Summary of the method: as §1

[9] = biological target: T5, OTUD5 (UniProt Q96G74)
T5 sequence (whole entry): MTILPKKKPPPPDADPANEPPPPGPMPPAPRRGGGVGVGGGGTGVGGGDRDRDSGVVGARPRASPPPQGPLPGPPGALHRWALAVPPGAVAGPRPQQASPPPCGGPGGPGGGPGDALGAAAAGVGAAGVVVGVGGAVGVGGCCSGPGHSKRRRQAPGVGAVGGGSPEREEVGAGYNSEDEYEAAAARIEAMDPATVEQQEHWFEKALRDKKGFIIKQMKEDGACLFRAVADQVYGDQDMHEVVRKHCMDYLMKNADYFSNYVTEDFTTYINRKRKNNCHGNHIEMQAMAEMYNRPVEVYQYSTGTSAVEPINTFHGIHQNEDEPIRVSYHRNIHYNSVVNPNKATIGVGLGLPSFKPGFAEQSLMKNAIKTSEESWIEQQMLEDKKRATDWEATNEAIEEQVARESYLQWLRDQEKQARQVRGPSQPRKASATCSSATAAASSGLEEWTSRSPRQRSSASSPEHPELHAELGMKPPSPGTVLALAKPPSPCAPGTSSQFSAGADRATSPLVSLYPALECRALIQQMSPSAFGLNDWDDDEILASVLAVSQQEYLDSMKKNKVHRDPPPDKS
Summary of the method: as §1

Measured: log2 ratio of Biotin-Ahx-Ub-VS probe labelling

Chain of EIF3H (O15372 whole entry): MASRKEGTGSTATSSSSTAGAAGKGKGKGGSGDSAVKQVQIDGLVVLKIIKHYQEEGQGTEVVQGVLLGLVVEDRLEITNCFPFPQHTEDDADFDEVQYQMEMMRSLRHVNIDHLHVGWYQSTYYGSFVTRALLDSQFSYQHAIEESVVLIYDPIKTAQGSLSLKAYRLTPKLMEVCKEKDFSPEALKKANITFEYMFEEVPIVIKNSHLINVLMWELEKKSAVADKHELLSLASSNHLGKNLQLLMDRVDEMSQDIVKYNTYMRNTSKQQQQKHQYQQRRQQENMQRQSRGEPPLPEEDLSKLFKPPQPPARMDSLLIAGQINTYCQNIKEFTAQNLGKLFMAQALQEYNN
Chain of EIF3F (O00303 whole entry): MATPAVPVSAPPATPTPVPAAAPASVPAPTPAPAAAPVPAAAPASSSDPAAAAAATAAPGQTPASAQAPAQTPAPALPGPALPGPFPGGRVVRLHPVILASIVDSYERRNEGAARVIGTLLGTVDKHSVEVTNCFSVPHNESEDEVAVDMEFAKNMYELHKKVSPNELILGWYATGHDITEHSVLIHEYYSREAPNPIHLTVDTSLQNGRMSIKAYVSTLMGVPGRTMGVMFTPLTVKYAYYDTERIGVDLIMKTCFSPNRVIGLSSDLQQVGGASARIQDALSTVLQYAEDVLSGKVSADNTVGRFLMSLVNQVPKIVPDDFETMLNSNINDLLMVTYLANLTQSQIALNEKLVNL
Chain of ATXN3 (P54252 whole entry): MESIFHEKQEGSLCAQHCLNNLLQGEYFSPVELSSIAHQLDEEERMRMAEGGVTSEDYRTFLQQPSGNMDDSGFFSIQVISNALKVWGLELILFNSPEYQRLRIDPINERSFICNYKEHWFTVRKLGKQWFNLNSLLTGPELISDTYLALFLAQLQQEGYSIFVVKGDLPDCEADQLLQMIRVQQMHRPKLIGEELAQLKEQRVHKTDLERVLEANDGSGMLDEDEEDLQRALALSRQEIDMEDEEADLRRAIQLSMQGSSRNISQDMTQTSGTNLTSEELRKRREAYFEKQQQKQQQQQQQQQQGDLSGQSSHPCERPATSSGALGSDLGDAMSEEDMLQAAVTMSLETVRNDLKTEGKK
Chain of OTUB1 (Q96FW1 whole entry): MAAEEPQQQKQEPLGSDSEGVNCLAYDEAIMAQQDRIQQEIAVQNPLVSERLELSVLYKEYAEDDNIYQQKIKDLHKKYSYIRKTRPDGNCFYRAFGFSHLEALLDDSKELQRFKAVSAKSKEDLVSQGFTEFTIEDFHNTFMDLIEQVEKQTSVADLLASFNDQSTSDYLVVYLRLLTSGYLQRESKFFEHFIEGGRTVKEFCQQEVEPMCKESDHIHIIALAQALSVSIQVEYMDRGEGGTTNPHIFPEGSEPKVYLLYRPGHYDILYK

Cc1c(NC(=O)CCl)c(=O)n(-c2ccccc2)n1C
active: [3] -1.12
inactive: [1] 0.0604 | [2] -0.0623 | [4] -0.188 | [5] 0.333 | [6] -0.533 | [7] -0.0746 | [8] 0.11 | [9] -0.0203
